The term inhibition denotes the relative decrease from the control value, in per cent.

Several values for one entry are separate records, joined by “and”; a condition that tells them apart may be missing. Identical values can stand only once. Hit rate of the full screen: of about 640,000 compounds, about 9,300 (1.5%) were called active. This excerpt belongs to a sample that is enriched for actives. A number with no mark means an inactive call. No stated cut-off is given here; in the data, active means inhibition above about 32%; inactive means the rest.

This assay in a line: TEAD-YAP interaction inhibition, primary screen, TEAD-YAP interaction inhibitor project, luminescence, HEK-TIYL cells (AID 1259422).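 Further: 0% = median of test compound wells and 100% = reference inhibitor wells.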 Conditions: TEAD-Gal4/YAP UAS-luciferase luminescence, at 9.12 µM, active compounds read high.
For the compound `COc1ccc(/C=N/NC(=O)COc2ccc(Cl)cc2Br)cc1OC`, the inhibition was 8.94%.
To `COc1ccc(-c2coc3cc(OCCN4CCOCC4)ccc3c2=O)cc1OC` belongs 33% (active); to `O=C(CN1C(=O)c2ccccc2S1(=O)=O)N1CCN(Cc2ccccc2)CC1`, -9.54%.
Next, `Cc1cccc2nc(NC(=O)c3ccnn3C)sc12`: -7.31%; `C[C@@H]1CN(C(=O)C2CC23CCN(Cc2coc4ccccc4c2=O)CC3)C[C@H](C)O1` (some centres not stated): -6.72%; `CS(=O)(=O)c1ncc(Cl)c(C(=O)Nc2nc3ccc(F)cc3s2)n1`: -10.7%.
As for `Cc1ccc2oc(-c3ccc(C)c(NC(=O)c4ccc([N+](=O)[O-])o4)c3)nc2c1`, the inhibition was -28.6%.
Next, `Cc1ccccc1NC(=O)CCC(=O)OCC(=O)c1ccc([N+](=O)[O-])cc1`: 7.47%; `COc1cccc(/C=N/NC(=O)C(C)Nc2ccc(Br)cc2)c1O` (configuration not stated): 23.5%; `O=C(Nc1ccc(N2CCOCC2)cc1)c1csc(Nc2ccc(-n3ccnc3)cc2)n1`: 17.6%.
For `CC1CCCC(NC(=O)CCCn2nnc3ccccc3c2=O)C1C` (configuration not stated), the inhibition was -2.4%.
Next, `CN(C)CCCn1c(-c2ccc(Cl)cc2)csc1=Nc1ccccc1`: 5.26%; `Nc1nc2nonc2nc1Nc1ccccc1`: 10.4%.
To `CCN1/C(=C/c2ccc3ccc(C)cc3[n+]2CC)Sc2ccccc21` belongs 87.4% (active).
Next, `CCN(CC)CCn1c(=S)sc2c(=O)n(-c3ccccc3OC)c(SCc3ccccc3Cl)nc21`: -5.55%; `COc1ccc2[nH]c(=O)c(CN(CCCO)Cc3nnnn3CC3CCCO3)cc2c1` (configuration not stated): 5.17%; `CC(NS(=O)(=O)c1cc(Cl)ccc1Cl)C(=O)Nc1ccc2c(c1)OCCO2` (configuration not stated): -9.66%.
As to `Cc1ccc(S(=O)(=O)Nc2ccccc2C(=O)NN)cc1`, the inhibition is 12.8%.
In the case of `Cc1cccc(N2CCN(C(=O)c3ccc4c(c3)C(=O)N(CCC3=CCCCC3)C4=O)CC2C)c1` (configuration not stated), the inhibition was -3.98%.
With `O=C(Cn1cnc2c(nnn2-c2cccc(F)c2)c1=O)N1CCCCC1`, the inhibition is 6.15%.
Next, `N#C/C(=C\c1ccc(N2CCOCC2)cc1)c1ccccn1`: 90.2% (active); `COc1cccc(C2=CC(c3cccc(OC)c3)n3ncnc3N2)c1` (configuration not stated): 39.1% (active).
To `O=C(c1nc2ccc(Cl)cn2c1CNCCn1cccn1)N1CCc2ccccc2C1` belongs 7.89%.
For the compound `O=C(c1cc(Cl)ccc1[N+](=O)[O-])N1CCCc2ccccc21`, the inhibition was 10.8%.
Next, `Cc1cccc(C(=O)Nc2sc3c(c2C(=O)Nc2ccccn2)CCCC3)c1`: -4.61%.
Next, `O=C(CNC(=O)c1ccco1)N/N=C/c1ccc(F)cc1`: 2.91%; `Cc1ccnc(NC(=O)Cc2ccc(Cl)cc2)n1`: 0.25%; `c1ccc2c(NCCNc3ncnc4sccc34)cccc2c1`: 52.2% (active).
`COc1ccc(Cl)cc1C(=O)N1CCN(c2cccc(Cl)c2)CC1`: the inhibition was 64% (active).
Next, `CC[n+]1c(/C=C/c2ccc(N(C)C)cc2)oc2ccccc21`: 1.32%; `CCn1cc(C(=O)OCc2c(F)cccc2Cl)c(=O)c2ccc(C)nc21`: -3.49%.
Next, `Cc1nc(N2CCN(c3ccccn3)CC2)c2c(C)c(C(=O)N3CCN(Cc4ccc5c(c4)OCO5)CC3)sc2n1`: 36.8% (active); `NC(=O)c1ccc(C(=O)N2CCC3(CC2)NC(=O)c2ccccc2O3)c(F)c1`: 9.77%; `CCOC(=O)c1nnn(CC(=O)Nc2cccc(C)c2)c1C(=O)OCC`: -6.24%.
To `COc1ccc(C(=O)Nc2nc(C(C)(C)C)cs2)c(OC)c1` belongs -70.6%.
For the compound `Cc1ccc(NC(=O)CN2CCN(c3ccc(Cl)cc3)CC2)cc1Br`, the inhibition was -5.18%.
As to `O=C(O)c1cc(N=Cc2cc(Br)cc(Cl)c2O)ccc1O`, the inhibition is -2.5%.
Regarding `Cc1cc2oc(=O)cc(C)c2cc1NC(=O)COc1ccccc1`, the inhibition is 18.6%.
As to `Clc1ccccc1-c1noc(-c2ccc(-c3ccccc3)cc2)n1`, the inhibition was 6.4%.
To `CCn1cc(CN[C@H]2C[C@H]3C(=O)N[C@@H](Cc4ccc(O)cc4)C(=O)N3C2)c(C)n1` belongs 9.24%; to `Cc1noc(C)c1S(=O)(=O)N1CCCC(C(=O)Nc2cccc(Cl)c2C)C1` (configuration not stated), 3.39%.
As to `CC(=O)c1ccc(NC(=O)c2sc3nc4n(c(=O)c3c2C)CCCCC4)cc1`, the inhibition is -3.85%.
For the compound `CCOC(=O)/C(N=Nc1cc(C(=O)O)cc(C(=O)O)c1)=C(\C)O`, the inhibition was 8.94%.
For `Fc1ccc(C2C=C(c3cccs3)NC(=S)N2)cc1` (configuration not stated), the inhibition was 13.5%.
Next, `CN(c1ccc(C(=O)Nc2cc(F)cc(F)c2)cc1[N+](=O)[O-])C1CCCCC1`: -5.53%; `O=C(Nc1ccc(-c2nc3cc(Cl)ccc3o2)cc1)c1ccc(-c2ccc(Cl)cc2)o1`: -100%.
To `CCOC(=O)N1CCC(NC(=O)C2CC23CCN(CC2CC=CCC2)CC3)CC1` (configuration not stated) belongs 11.9%; to `CCNCC(=O)Nc1ccc(NC(C)=O)cc1`, 5.37%.
To `COc1cccc(NC(=O)Cn2c3ccccc3c(=O)c3cc(Cl)ccc32)c1` belongs 1.55%; to `COc1cc(C(=O)NC(c2ccccc2Cl)c2cc([N+](=O)[O-])c3cccnc3c2O)cc(OC)c1OC` (configuration not stated), -0.41%.
On to `COc1ccc(C(=O)n2nnc3ccccc32)cc1`, for which the inhibition was -1.4%.
To `Nc1nc(NCCCN2CCCC2=O)cc(Nc2ccccc2)n1` belongs -3.84% and 0.61%.
Next, `COc1ccc2oc(=O)c(S(=O)(=O)c3ccc(C)cc3)cc2c1`: 7.59%; `O=C(CSc1nc2ccccc2c(=O)n1-c1ccc(C(=O)N2CCOCC2)cc1)NCc1ccccc1Cl`: 5.25%.
To `Cc1ccc(CCC(=O)Nc2ncc(Cc3cc(Cl)ccc3Cl)s2)o1` belongs 43.6% (active); to `Cc1noc(C)c1-c1nc(NC2CC2)c2ncn(-c3ccsc3)c2n1`, 41.4% (active); to `COc1cccc(/C=C/C(=O)NCC(=O)O)c1OC`, -11.1%.
Regarding `CCc1ccccc1N1C(=O)NC(=O)/C(=C\c2cc(C)n(-c3cccnc3)c2C)C1=O`, the inhibition was -3.42%.
For `O=C(NCCOc1ccccc1)c1cc(NC2CCN(Cc3ccccc3)CC2)nc2ccccc12`, the inhibition was 10.3%.
Next, `Cc1ncn(-c2ccc(Nc3nccc(-c4cc(C#N)cc(NC5CCN(C)CC5)c4)n3)cc2)n1`: 16.9%; `O=S(=O)(c1ccc2ccccc2c1)N1CCSC1c1ccc2c3c(cccc13)CC2` (configuration not stated): -6.22%.
Next, `COc1ccc(NC(=O)CN(c2cc(C(F)(F)F)ccc2Cl)S(=O)(=O)c2ccccc2)cc1`: 56.2% (active); `O=C1/C(=C/c2ccc(-c3ccc([N+](=O)[O-])cc3)o2)C=C(c2ccccc2)N1c1cccc(Br)c1`: 5.51%.
Regarding `Cc1cccc(N2C(=O)NC(=O)/C(=C\c3ccc(I)o3)C2=O)c1C`, the inhibition is -0.13%.
As to `CCc1cc(=O)[nH]c(NC2CCN(S(=O)(=O)c3ccccc3)CC2)n1`, the inhibition is 4.67%.
Next, `CCCCOC(=O)c1cccc(NC(=O)COc2ccc(C)c(C)c2)c1`: -33.7%; `CC(C)(C)c1nc2ccccc2c2nn(CC(=O)N3CCNC(=O)C3(C)C)c(=O)n12`: -10.6%; `CCOc1cc2c(cc1OCC)N(CC)/C(=C\C=O)S2`: -11.6%.
Next, `Oc1ccc(/C=N/Nc2ncc(F)c(N3CCOCC3)n2)c(O)c1`: 58.7% (active).
Turning to `CCN1CCN(c2ncc(C(=O)Nc3ccc(OC)c(Cl)c3)c3ccccc23)CC1`, the inhibition is -15.1%.
To `O=C1OCC2=C1C(c1ccc([N+](=O)[O-])cc1)c1cc3c(cc1N2)OCO3` (configuration not stated) belongs 51.2% (active); to `Cc1ccc(NC(=O)c2ccc(C#N)cc2)c(C(=O)c2ccccc2)c1`, 4.87%.
Turning to `O=C(NNc1nc(-c2cc3ccccc3oc2=O)cs1)c1ccccc1`, the inhibition is -15%.
With `CCOC(=O)CC(=O)CSc1ccc2nnc(-c3ccc(Cl)cc3)n2n1`, the inhibition is 1.1%.
Consider `Cc1[nH]c2ccccc2c1C(Nc1nccs1)c1ccccc1O` (configuration not stated), for which the inhibition was 2.06%.
As for `c1ccc(OCCNc2cc(-c3ccccc3)ncn2)cc1`, the inhibition was -25.8%.
For `CCOc1ccc(S(=O)(=O)NCCOc2ccc(F)cc2)c(OCC)c1`, the inhibition was 10.6%.
Next, `Cc1ccc(-n2ncc(C(=O)O)c2-n2cccc2)cc1`: 1.07%; `COc1ccc(/C=N/NC(=O)CN(C)c2ccccc2)cc1OC`: -17.2%; `c1coc(-c2ccc3cnc(Nc4ccc(-n5cnc(N6CCOCC6)n5)cc4)nc3c2)n1`: -7.9%.
Next, `Cc1ccc2nc3c(nc2c1)C(=O)c1ccccc1-3`: 46.8% (active).
Regarding `Cc1ccc(Nc2nnc(-c3ccc(C(=O)N(C)C)cc3)c3ccccc23)cc1`, the inhibition is -11.2%.
To `NC(=O)C(C(N)=O)C1OC(=O)C(Cl)=C1Cl` (configuration not stated) belongs 0.04%.
To `COc1ccccc1C(=O)Nc1nc(C)cs1` belongs 80.1% (active).
Turning to `O=C(NCC1CCCN(Cc2cccn2-c2ncccn2)C1)c1n[nH]c2ccccc12` (configuration not stated), the inhibition was 33.7% (active).
To `Cc1cccc(NC(=O)CC2SC(N)=NC2=O)c1C` (configuration not stated) belongs 3.13%; to `O=C(/C=C/c1ccc(F)cc1)Nc1ccccc1F`, 79.4% (active); to `C=C(C)CONC(=O)c1cnc2scc(C(C)(C)C)n2c1=O`, -7.08%.
Next, `c1ccc2oc(=Nc3cccc4ccccc34)c(-c3nc4ccccc4[nH]3)cc2c1`: 41.4% (active); `COc1ccc2occ(C(=O)c3ccc(N=C(C)N(C)C)cc3)c2c1`: -23.4%.
To `Brc1ccc(N=c2oc3ccccc3cc2-c2nc3ccccc3[nH]2)cc1` belongs -86.1%.
On to `C=CCNC(=O)C1CCCN(S(=O)(=O)c2ccc(F)cc2)C1` (configuration not stated), for which the inhibition was 1.52%.

These data come from PubChem BioAssay AID1259422 (The Scripps Research Institute Molecular Screening Center, 2018).
